# Test results as given in PubChem BioAssay (Tox21).
# Values without a mark were called inactive. Entries that show only a call come without a potency. Activity calls are given as the source filed them. Calls follow the shape of the dose curve; as a rule, active = well fitted activation curve with a large enough effect in the repeat runs; inconclusive = weak or mixed curves; inactive = flat fitted curve, though single readings scatter.
# Target: KiSS-1 receptor (Homo sapiens) (UniProt Q969F8)
# Assay: Human kisspeptin (KISS1R) small molecule agonists, calcium flux assay in KISS1R-HEK293 cells (AID 1920064)
# Conditions: KISS1R-HEK293, calcium flux fluorescence, agonist; series mostly up to 76.8 µM
# Text: National Center for Advancing Translational Sciences [NCATS]
# Division of Preclinical Innovation [DPI]
# U.S. Environmental Protection Agency [EPA]
# National Institutes of Environmental Health Sciences [NIEHS]
# National Toxicology Program [NTP]
# U.S. Food and Drug Administration [FDA]
# Kisspeptin and its receptor KISS1R play key roles in mammalian reproduction due to their involvement in the onset of puberty and control of the hypothalamic-pituitary-gonadal axis such as regulates GnRH release from the hypothalamus. The kisspeptin/KISS1R system also plays a direct role in peripheral organs (including the ovary, testis, uterus, and placenta) and is implicated in reproductive diseases such as miscarriage and polycystic ovary syndrome (PCOS). Abnormal KISS1R activity is associated with abnormal puberty, infertility, endometriosis, and hormone-dependent tumors. The KISS1 receptor (KISS1R, also called GPR54), a G-protein-coupled receptor (GPCR), acts (through phospholipase C) to increase intracellular inositol trisphosphate and then release intracellular calcium stores. Cell-based KISS1R-HEK293 assay is using HEK293 cells that have been genetically engineered to express the human KISS1R, which activity can be measured by calcium signaling. A compound/drug can activate (agonist) KISS1R that can be monitored by levels of intracellular calcium.
# KISS1R-HEK293 cells developed by Codex Corp contain human KISS1R gene, which was stably integrated into HEK 293 cells. The compound activation can be detected by fluorescence intensity via calcium flux assay. This cell line has been used to screen the Tox21 10K compound library to identify agonists of KISS1R.
# KISS1R-Hek293 cells were dispensed at 1500 cells/4uL/well in 1536-well black wall/clear bottom plates using a multidrop dispenser. After the assay plates were incubated at a 37 C/5% CO2 incubator for 18 hours, 4 microL of Calcium Dye Solution was added to each well. The plates were incubated at 37 C for 1 hour. And then 23 nL of compounds dissolved in DMSO, positive controls, or DMSO only was transferred to the assay plate by a pin tool station. The fluorescence intensity in the plates was measured using FDSS 7000EX kinetic plate reader with a filter set of Ex/Em=480/540 for 3 min at 1 sec intervals. Each test compound was measured at 15 concentrations and in triplicates.
# KiSS-1 receptor (Homo sapiens), sequence (Q969F8 whole entry, looked up): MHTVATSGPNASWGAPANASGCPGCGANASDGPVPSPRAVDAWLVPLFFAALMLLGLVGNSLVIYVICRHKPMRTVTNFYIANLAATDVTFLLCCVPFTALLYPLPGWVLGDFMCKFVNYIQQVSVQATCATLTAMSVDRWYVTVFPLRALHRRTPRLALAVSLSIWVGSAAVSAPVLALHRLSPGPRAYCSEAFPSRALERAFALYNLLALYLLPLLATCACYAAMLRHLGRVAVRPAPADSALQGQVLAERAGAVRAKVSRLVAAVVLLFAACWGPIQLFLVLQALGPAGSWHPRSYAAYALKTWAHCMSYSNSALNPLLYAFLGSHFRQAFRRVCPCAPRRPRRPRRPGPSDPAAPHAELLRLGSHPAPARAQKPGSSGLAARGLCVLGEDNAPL
Compound,Potency,activation
[K+],inactive,–
CSCCC=O,inactive,–
O=C1OC(=O)C2CC=CCC12 (stereo not given),inactive,–
C=C(c1ccc(C(=O)O)cc1)c1cc2c(cc1C)C(C)(C)CCC2(C)C,inactive,–
CCOC(=O)CC(C(C)=O)C(C)=O,inactive,–
COc1ccc(C(=O)NCc2ccc(OCCN(C)C)cc2)cc1OC,inactive,–
CC(=O)CC(=O)Nc1ccc2[nH]c(=O)[nH]c2c1,inactive,–
CCCCOC(=O)[C@H](C)O,inactive,–
CCOC(=O)CCC(C)=O,inactive,–
IC(I)I,inactive,–
Cc1ccc2c(c1)OCC(=O)CO2,inactive,–
Cc1oncc1C(=O)Nc1ccc(C(F)(F)F)cc1,inactive,–
CCCCC(CC)COC(=O)CC(C(=O)OCC(CC)CCCC)S(=O)(=O)O (stereo not given),inactive,–
C=C(C)[C@@H]1CC[C@@H](C)C[C@@H]1O,inactive,–
CC(C)(c1cc(Br)c(OCC(Br)CBr)c(Br)c1)c1cc(Br)c(OCC(Br)CBr)c(Br)c1 (stereo not given),inactive,–
OCC1CC2CC1C1CCC(CO)C21 (stereo not given),inactive,–
O=C(O)[C@H](O)[C@@H](O)[C@H](O[C@@H]1O[C@H](CO)[C@H](O)[C@H](O)[C@H]1O)[C@H](O)CO,inactive,–
CC(C)OCCO,inactive,–
COC(=O)Nc1nc2ccc(S(=O)c3ccccc3)cc2[nH]1 (stereo not given),inactive,–
O=C(O)c1cc(=O)c2ccccc2o1,inactive,–

Compound,Potency,activation
CCCC(C)C(O)CC (stereo not given),inactive,–
COC(=O)Nc1ccc(Cl)c(Cl)c1,inactive,–
CCOC(OCC)OCC,inactive,–
O=C(/C=C/c1ccccc1)OCc1ccccc1,inactive,–
COC(=O)c1ccc2cc(C(=O)OC)ccc2c1,–,2.25% [at 15.8 µM]
CCCCCCN,inactive,–
Nc1ccc(Cl)c(N)c1,inactive,–
CC(O)CCCCn1c(=O)c2c(ncn2C)n(C)c1=O (stereo not given),inactive,–
Cc1ccc(C)cc1,inactive,–
CC1=CCC(C(C)C)=CC1,inactive,–
O=C1NC(=O)[C@@]2(CCOc3ccc(F)cc32)N1,inactive,–
CCOC(=O)c1cccc(N)c1,inactive,–
CCCOCCOCCOCCO,inactive,–
C=CC(C)(CCC=C(C)C)OC=O (stereo not given),inactive,–
CCSC(=O)N(CC(C)C)CC(C)C,inactive,–
C=C(C)[C@@H]1CCC2=CC(=O)C[C@@H](C)[C@]2(C)C1,inactive,–
CCCCCCCC(=O)OCCCCCC,inactive,–
CCCC(O)C(O)CO (stereo not given),inactive,–
CCCCC(CC)COC(=O)c1ccc(O)cc1 (stereo not given),inactive,–
CC(C)(c1cc(Br)c(O)c(Br)c1)c1cc(Br)c(O)c(Br)c1,inactive,–
